For assay [1], the system named is T1, PKAC-alpha.
T1 construct: gene PRKACA

The subject of assay [2] is T2, PIP5K2C.
T2 construct: gene PIP4K2C

Assay [3] has as its system PIP5K1C.
The test system of assay [4] is PLK1.
Assay [5] has as its system PLK2.
In assay [6] the test system is PLK3.
The subject of assay [7] is PRKCI.
Assay [8] relates to T3, PIK4CB.
T3 construct: gene PI4KB

Assay [9] relates to PLK4.
For assay [10], the system named is PIK3CB.
The subject of assay [11] is PIK3CD.
For assay [12], the system named is PIK3CA.
Assay [13] has as its system PIKFYVE.
The test system of assay [14] is PRKD1.
Assay [15] has as its system PRKD2.
The subject of assay [16] is PRKD3.
For assay [17], the system named is T4, PFTK1.
T4 construct: gene CDK14

For assay [18], the system named is PIK3C2B.
Assay [19] concerns PIK3CG.

A value given as a limit tells only on which side of the number the result lay.
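Further: kd values determined as follow-up on hits from a single-replicate KINOMEscan panel screen.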

With `CCn1c(-c2ccccn2)nc2cnccc21` [SB-736398], in assay [1], the Kd is over 10000 nM. Turning to `COc1ccc(Nc2nccc(-c3cccc(NC(=O)c4cc5cc(F)ccc5[nH]4)c3)n2)cc1` [GSK1229782], in [2], binding was characterised by a dissociation constant (Kd) of 1400 nM. As for `COc1cc2ncn(-c3cc(OCC4CCCO4)c(C(N)=O)s3)c2cc1OC` (stereo not shown) [GSK204607], the Kd in assay [3] was 7700 nM; in assay [4], 13 nM; in [5], 4.4 nM; in assay [6], 40 nM; in assay [7] it was over 10000 nM. As for `Cc1cc(N2Cc3ccccc3C2)nc(Nc2ccc(S(=O)(=O)N3CCOCC3)cc2)n1.Cl` [GSK1669917], the Kd in assay [8] is over 10000 nM. `Nc1ncnc2[nH]c(-c3ccccc3)nc12` [AH5015]: the Kd in assay [9] was over 10000 nM. On to `O=c1cc(N2CCOCC2)nc2n(Cc3cccc(Cl)c3Cl)ccn12` [GSK2286295], for which the figures for the Kd in assay [10] and in assay [11] were 3.5 nM and 79 nM, respectively. On to `CS(=O)(=O)c1ccc(-c2c(-c3ncn[nH]3)sc(N3CCOCC3)c2C#N)cc1`, for which the Kd in assay [12] was 21 nM; in assay [10], 77 nM. As to `COc1ccc2nc(-c3cccc(C)n3)nc(Nc3ccncc3)c2c1` [GSK204919], the Kd in [13] was 1200 nM; in assay [14], 51 nM; in assay [15], 34 nM; in [16] it was 490 nM.

The compound `O=C(Nc1n[nH]c2cc(-c3cccc(F)c3F)ccc12)C1CC1` [SB-733894] gave a Kd in [13] of over 10000 nM.

For `Fc1cc(Cl)ccc1Nc1ccnc2cc(-c3ccc(CN4CCCCC4)o3)ccc12` [GW560116], the Kd in [1] was over 10000 nM.

As for `O=S(=O)(c1ccc(-c2ccnc3[nH]ccc23)cc1)N1CCCC1` [GSK846226], in assay [1], the affinity, expressed as Kd, was 260 nM. `COc1ccc(CNC(=O)NC2CCN(c3ccnc(Nc4cc(OC)c(OC)c(OC)c4)n3)C2)cc1` (stereo not shown) [GSK1379748] had a Kd in assay [2] of 600 nM. This lies in the sub-micromolar range.

On to `COc1cc2nccc(Nc3ccc(NC(=O)c4ccc(C)cc4)c(O)c3)c2cc1OC.Cl` [GW440132], for which the Kd in assay [17], in [18], in assay [12] and in [19] was over 10000 nM each time.

(Values after paper PMC5540273 (PLoS ONE, 2017).)
